Out of some 340,000 compounds screened, about 3,300 (0.97%) were called active. About 9% were inconclusive and are not listed. Calls come from the whole dose curve; as a rule, active = well fitted inhibition curve with a large enough effect; inconclusive = small, poorly fitted or top-dose-only effect, or effect the other way; inactive = flat fitted curve, though single readings scatter. The list shows a part of the results.
Assay: qHTS Assay for Modulators of miRNAs and/or Inhibitors of miR-21; note: nearly all actives have a fitted effect of over 55% in size
Conditions: HeLa miR-21-FLuc reporter, luciferase luminescence, 48 h; actives lower the signal
In short: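 Using DMEM plus 10% FBS, HeLa miR-21-FLuc cells are incubated with test compounds (final up to about 40uM) for 48 hours; firefly luciferase signal is then imaged following reagent-mediated lysis.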
Potency is the fitted concentration of half-maximal effect.

Potency, active:
Clc1ccc(-c2cnc3ccccc3n2)cc1 4.14 µM
COc1ccc(-c2c(C)nc3c(-c4ccsc4)cnn3c2N)cc1 0.414 µM
COc1ccccc1NC(=O)Nc1nc2ccc(S(N)(=O)=O)cc2s1 4.14 µM
CCCCNc1nc(N)nc(-c2cc(Cl)ccc2O)n1 0.927 µM
COc1ccc2c(c1)CCC/C2=N\NC(=O)c1ccoc1C 2.93 µM
Clc1ccc(OCCSc2ncccn2)cc1 3.69 µM
Cc1ccc2c(c1)sc1nc(=O)n(-c3ccccc3)c(=O)n12 0.131 µM
Nc1c(Br)cc2oc(-c3ccccc3)nc2c1Br 2.07 µM
Cc1ccccc1OCCSc1nnc(C)n1-c1ccccc1 14.7 µM
CCOC(=O)c1c(C)[nH]c(N=Nc2ccc(OC)cc2)c1C 2.93 µM
Cc1nn(-c2nc3ccccc3[nH]2)c(N)c1-c1ccccc1 0.414 µM
CSc1ccccc1NC(=O)c1cccc(S(=O)(=O)N2CCN(C)CC2)c1 14.7 µM
O=C(NCCCN1CCOCC1)c1cc(-c2ccccc2)on1 18.5 µM
Cc1c(-c2nsc(NC(=O)c3cccs3)n2)nnn1-c1ccc(Br)cc1 1.85 µM
Cc1ccc2cc(CCNC(=O)c3ccco3)c(=O)[nH]c2c1 5.85 µM
O=C(COc1ccc2ccccc2c1Br)NC(=S)Nc1cccc(CO)c1 20.7 µM
COc1ccc(-c2csc(N3C(=O)CNC3=S)n2)cc1 0.0585 µM
CC1CC1c1ccc(/C=C(\C#N)C(=O)Nc2ccccc2Cl)o1 (stereo unspecified) 14.7 µM
Cc1cccc2nc(CSc3nc4ccccc4o3)cn12 18.5 µM
CCOc1ccc(-c2cn3nc(CC(C)C)sc3n2)cc1 2.93 µM
Cc1ccc2oc(C(=O)NCCCN3CCOCC3)c(C)c2c1 2.93 µM
N#Cc1c(N2CCOCC2)nsc1-c1ccc(C(F)(F)F)cc1 5.85 µM
CCC(C)NC(=O)Cn1c(COc2ccc(Cl)cc2Cl)nc2ccccc21 (stereo unspecified) 8.26 µM
Cc1cc(C)cc(C(=O)NC(=S)Nc2ccc3c(c2)OCCO3)c1 7.36 µM
O=S(=O)(Cc1cc(-c2ccc(Cl)cc2)no1)c1ccccc1 4.65 µM
CCOc1cc(-c2nc3ccccc3s2)ccc1O 9.27 µM
C/C(=N/Nc1ccccc1C(=O)O)c1cccs1 14.7 µM
O=C(NC1CCCCC1)c1cc(-c2ccccc2O)on1 7.36 µM
O=C(COc1ccccc1[N+](=O)[O-])Nc1ccc(Br)cc1 3.29 µM
O=c1[nH]c2ccccc2c2cn(-c3ccccc3)nc12 4.65 µM
O=c1c(-c2ccccc2)coc2cc(O)ccc12 1.85 µM
COc1cc2c(cc1OC)CN(c1ccc(F)cc1[N+](=O)[O-])CC2 13.1 µM
CCOC(=O)C1=NN(c2ccc(Cl)cc2)C(=O)C1 6.56 µM
Cc1cc(C=C2C(=O)c3ccccc3C2=O)c(C)n1C 18.5 µM
CC(=O)C(C)Oc1ccc2c3c(c(=O)oc2c1)CCCC3 (stereo unspecified) 16.5 µM
c1ccc(COc2ccc(CN3CCN(c4ccccn4)CC3)cc2)cc1 6.56 µM
Cn1c(N)c(C(=O)/C=C/c2ccccc2)c(=O)[nH]c1=O 5.85 µM
COc1ccc(-c2noc(-c3cccc(OC)c3OC)n2)cc1OC 2.93 µM
COc1ccccc1C(=O)NC1=NC(c2ccc(Br)cc2)CC(=O)N1 (stereo unspecified) 1.85 µM
Cc1cc(N)ccc1N=Nc1c(C)n(C)n(-c2ccccc2)c1=O 14.7 µM
Cc1c(N=Nc2ccc(N(C)C)cc2)c(=O)n(-c2ccccc2)n1C 5.21 µM
Cc1ccc(/C=N/NC(=S)NC2CCCCC2)o1 5.21 µM
NC(=O)c1ccc(NC(=O)c2cnc3ccccc3n2)cc1 7.36 µM
CC(=O)N=C(N)Sc1nc2ccccc2[nH]1 2.33 µM
O=C(Nc1ccccc1)OCc1cc(-c2ccccc2Cl)on1 11.7 µM
Cc1nn(-c2ccccc2)c(Cl)c1/C=N/Nc1nc2ccccc2[nH]1 0.293 µM
c1ccc(-c2nnc(-c3ccccc3)nn2)cc1 2.07 µM
Nc1c(C(=O)Nc2ccccc2Br)sc2nc(-c3cccs3)ccc12 7.36 µM
CN(C(=O)c1cc(-c2ccc3c(c2)OCO3)on1)c1ccccc1 2.61 µM
c1ccc2c(c1)ccc1nnc(SCc3ccc4c(c3)OCCO4)n12 16.5 µM
COc1ccc(N=c2sc3ccccc3n2C)cc1 3.29 µM
NC(=O)c1cnn(-c2cc(Oc3ccccc3)ncn2)c1N 2.07 µM
O=C(/C=C/Nc1ccccc1F)c1ccc(Br)cc1 0.293 µM
O=[N+]([O-])c1ccccc1/C=C/c1ccc2ccccc2n1 1.31 µM
COc1ccccc1-c1cc(C(=O)N2CCCC2)no1 1.85 µM
CCc1ccc(OCC(=O)O/N=C(\N)c2ccncc2)c(Br)c1 4.65 µM
O=C(/C=C/Nc1ccc(F)cc1)c1ccc(Br)cc1 0.927 µM
O=C(O)c1cccc(N/N=C/c2ccc(-c3ccccc3)cc2)c1 0.147 µM
COc1ccccc1Nc1ccc(Nc2ccccc2OC)nn1 7.36 µM
CCn1c(SCc2ccccc2Cl)nc2ccccc21 13.1 µM
Cc1ccc(C(=O)Nc2cccnc2Cl)cc1Cl 3.69 µM
c1ccc(Nc2nc(-c3ccccc3)ns2)cc1 0.414 µM
CCOc1ncccc1C(=O)Nc1ccc2nc(C)sc2c1 8.26 µM
CCNC(=S)/N=C(\N)Nc1nc(C)c2cc(C)ccc2n1 5.85 µM
C=CCSc1nnc(-c2ccc([N+](=O)[O-])cc2)o1 6.56 µM
CS(=O)(=O)N1N=C(c2ccc(Br)cc2)CC1c1ccc2c(c1)OCO2 (stereo unspecified) 0.927 µM
